Compound activity deposited in PubChem by National Center for Advancing Translational Sciences (NCATS).
Sampled rows, rich in hits. Any-hit rate of the full collection: about 5.5%.
Gal4-VP16 FLuc: VP16 counterscreen qHTS for inhibitors of ROR gamma transcriptional activity; Potency, µM (doses to about 53.6 µM), without a hit: at the highest dose activity, negative = inhibition, actives largely listed as inhibitors; 310,000 tested, 3.5% active; Drosophila S2 Gal4-VP16 UAS-luciferase, luminescence, 20 h;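 also: Gal4-VP16 expression switched on by copper sulfate through the metallothionein promoter; potency is read from the fitted curve at half-maximal effect; % is scaled to controls: 0 for no effect and ±100 for the full control effect; nearly all actives have a fitted effect of over 50% in size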
Six1-Eya2 inh: qHTS Assay for Inhibitors of the Six1/Eya2 Interaction; 360,000 tested, 0.56% active; activity change, % (no concentration beside the values); Homeobox protein SIX1 (Homo sapiens) + Protein phosphatase EYA2 (Homo sapiens), …; AlphaScreen GST-Six1/His-Eya2 binding, biochemical; stronger effect = lower value; AID 651725, 2012; in the data active = activity change below about -65%; inconclusive = mostly about -30% to -63%; also: % is scaled to controls: 0 for no effect and ±100 for the full control effect
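Compounds are tested against tagged Six1 and Eya2 proteins bridged by glutathione donor and nickel acceptor beads; after a one-hour incubation at 37 °C without light, AlphaScreen emission is recorded.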
CBFb RUNX1 block: qHTS Assay for Compounds Blocking the Interaction Between CBF-beta and RUNX1 for the Treatment of Acute Myeloid Leukemia | AlphaScreen CBFb-His/RUNX1-biotin binding, biochemical | Potency, µM (doses to about 59.8 µM), without a hit: at the highest dose activity, negative = inhibition, hits mostly inhibitors | Runt-related transcription factor 1 (Homo sapiens) + Core-binding factor subunit beta … | 230,000 tested, under 10 active | AID 1477, 2009; also: % of control where 0% means no effect
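Proteins preincubated together for 20 min at RT before compound addition; 15 min later, nickel and streptavidin beads were added and left 90 min prior to AlphaScreen measurement.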
CtBP-E1A inh: qHTS Assay for Inhibitors of the CtBP/E1A Interaction. AlphaScreen GST-E1A/His-CtBP binding, 1536-well; stronger effect = lower value. AID 651724, 2012. 340,000 tested, 0.49% active. activity change, % (test concentration not listed); in the data active = activity change below about -65%; inconclusive = mostly about -30% to -63%; also: % is scaled to controls: 0 for no effect and ±100 for the full control effect
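Protein mix (5X: 125 nM each GST-E1A, His-CtBP) was incubated with pinned compound 2 h at 37 deg C in dark, in 50 mM Tris pH 8.0 buffer with 300 mM NaCl. Glutathione donor and nickel acceptor beads followed; AlphaScreen signal read after 1 h.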
MBNL1 CUG block: qHTS Assay for Inhibitors of MBNL1-poly(CUG) RNA binding; 280,000 tested, 0.036% active; TR-FRET MBNL1-His/biotin-(CUG)12 binding, 665/545 ratio; AID 2675, 2010; Muscleblind-like protein 1 (Homo sapiens), Q9NR56; Potency, µM (highest dose often 57.5 µM), for inactives: at the highest dose activity change, negative = inhibition, most hits filed as inhibitors; active = well fitted inhibition curve with a large enough effect in the signal ratio, with a control signal flat, not every such curve was filed as active; inconclusive = small, poorly fitted or top-dose-only effect, or effect the other way, or a change in a side signal; inactive = no such curve, though single readings can be large or run the other way; the % refers to the signal ratio; also: potency is read from the fitted curve at half-maximal effect; % is scaled to controls: 0 for no effect and ±100 for the full control effect
Target sequence (Q9NR56 whole entry, looked up): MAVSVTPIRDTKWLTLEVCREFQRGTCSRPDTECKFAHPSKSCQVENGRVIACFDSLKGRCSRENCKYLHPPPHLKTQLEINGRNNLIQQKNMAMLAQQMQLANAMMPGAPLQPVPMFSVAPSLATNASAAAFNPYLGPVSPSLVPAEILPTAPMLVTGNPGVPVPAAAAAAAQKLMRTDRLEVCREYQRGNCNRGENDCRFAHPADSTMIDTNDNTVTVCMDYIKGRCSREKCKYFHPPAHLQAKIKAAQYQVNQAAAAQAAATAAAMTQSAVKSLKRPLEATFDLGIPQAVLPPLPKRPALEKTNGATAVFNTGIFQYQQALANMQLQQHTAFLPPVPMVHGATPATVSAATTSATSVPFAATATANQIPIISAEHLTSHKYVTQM
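His-tagged MBNL1 binding to biotinylated (CUG)12 RNA was measured by TR-FRET using terbium anti-His antibody (0.055 ng/ul final) and streptavidin-XL665 (5 nM final). Compounds were titrated 92 nM to 58 uM; 60 min at room temperature.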
RORg inh: qHTS for inhibitors of ROR gamma transcriptional activity. Nuclear receptor ROR-gamma (Mus musculus), P51450. Drosophila S2 Gal4-RORgamma UAS-luciferase reporter, 20 h. Potency, µM (doses to about 53.6 µM), for the others: at the highest dose activity change, negative = inhibition, actives largely listed as inhibitors. 310,000 tested, 5.4% active. AID 2551, 2010; also: potency is read from the fitted curve at half-maximal effect; % is scaled to controls: 0 for no effect and ±100 for the full control effect; nearly all actives have a fitted effect of over 60% in size
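Luciferase reporter read in Schneider cells carrying Gal4-RORγ (mouse) and UAS-Photinus luciferase; cells given compound 1 h before 700 uM copper sulfate induction, then incubated 20 h at ambient temperature.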
The depositor's hits bear a star; u = inconclusive; x = not tested or not shown; [ ] = remark or other dose. Unless noted, calls follow the shape of the dose curve; as a rule, active = well fitted curve in the direction sought with a large enough effect; inconclusive = small, poorly fitted or top-dose-only effect, or another doubt; inactive = no such curve, though single readings can be large; an effect the other way counts as inactive or inconclusive.

SMILES	Gal4-VP16 FLuc	Six1-Eya2 inh	CBFb RUNX1 block	CtBP-E1A inh	MBNL1 CUG block	RORg inh
O=C(CCS(=O)(=O)c1ccccc1)Nc1ccc(-c2nc3ccccc3s2)cc1	5.6µM*	0	-19%	1	77%	u
COc1cccc2c1C(=O)c1c(O)c3c(c(O)c1C2=O)C[C@@](O)(C(=O)CO)C[C@@H]3O[C@@H]1C[C@H](N)[C@H](O)[C@H](C)O1	7.9µM*	x	-10%	x	x	11µM*
COc1ccc(Cn2c(=S)[nH]c3ccccc3c2=O)cc1	10µM*	1	x	2	11%	8.9µM*
COc1ccc(C(=O)N2CCN(S(=O)(=O)c3ccc(Cl)cc3)CC2)cc1S(=O)(=O)N1CCOCC1	x	2	x	x	x	x
O=C(C1CCC(Cn2c(=S)[nH]c3ccccc3c2=O)CC1)N1CCN(c2ccccn2)CC1 (configuration not stated)	u	1	-5%	-19	-8%	5.6µM*
O=C1c2ccccc2C(c2nnnn2-c2ccc3c(c2)OCCO3)N1CCc1ccccc1F (configuration not stated)	x	1	x	2	x	x
C=C1SC(Nc2c(C)cc(C)cc2C)=NC12CCCCC2	0.63µM*	-9	4%	-10	x	u
Cc1cccc(NC(=S)NCc2ccccc2Cl)c1C	4µM*	-2	x	-12	4%	5µM*
O=C(CCC1CCCN(C(=O)c2cc(F)ccc2F)C1)N1CCN(c2ccccn2)CC1 (configuration not stated)	x	0	x	4	x	x
O=C(O)CCCCCCCCc1cn(CCc2c[nH]c3ccccc23)nn1	3%	-2	x	-1	-8%	-10%
COc1ccc(C(CNC(=O)CN2C(=O)NC(C)(c3ccc4ccccc4c3)C2=O)N2CCCC2)cc1 (configuration not stated)	x	-15	x	x	x	x
Cc1ccc(S(=O)(=O)N2CCC(C(=O)NCCCN3CCOCC3)CC2)cc1	x	5	x	-3	x	x
CC1(Cc2cc(Cl)ccc2C(F)(F)F)C(=O)Nc2cc(-c3ccccc3Cl)ccc21 (configuration not stated)	x	4	x	3	x	x
Cc1ccc(C(=O)N/N=C2/NC(=O)CC(C(=O)Nc3ccccc3)S2)cc1 (configuration not stated)	5.6µM*	4	-2%	-7	1%	3.2µM*
Cc1cccnc1NC(=S)Nc1ccc(Cl)c(Cl)c1	u	-19	3%	x	2%	u
Cc1ccc(-c2cn3nc(C)c(C)nc3n2)cc1	10µM*	5	9%	7	u	7.9µM*
Nc1nc(NC(=O)C(Cl)(Cl)Cl)nn1-c1ccccc1	u	-23	u	-2	1%	13µM*
O=C1C=C(N2CCOCC2)c2cccc3cccc1c23	x	0	x	u	x	x
O=C(CN1C(=O)C2C3C=CC(C3)C2C1=O)OCC(=O)c1ccc([N+](=O)[O-])cc1 (configuration not stated)	-1%	0	x	-2	u	32%
Nc1nc(=S)[nH]c2c1C1(CCCC1)Cc1ccccc1-2	8.9µM*	-3	-4%	-2	-3%	6.3µM*
CCn1c(-c2cc3ccccc3cc2O)n[nH]c1=S	u	-2	-6%	-24	12%	11µM*
Cc1ccc(S(=O)(=O)NN=Cc2c(O)ccc3ccccc23)cc1	x	-12	x	1	x	x
CCCC(=O)Nc1ccc2oc(-c3ccncc3)nc2c1	-9%	-1	0%	-9	18%	5%
COc1ccccc1N(/N=C1\Sc2ccccc2C1=O)C(C)=O	u	-1	-19%	x	u	8.9µM*
CCn1c(-c2ccc(F)cc2)n[nH]c1=S	2µM*	2	-1%	-4	-4%	1.1µM*
CC1(C(=O)Nc2ccc3c(c2)OCCO3)CN(S(C)(=O)=O)CC(=O)N1Cc1cccc(C(F)(F)F)c1 (configuration not stated)	x	1	x	3	x	x
